In PMC4336329 (PLoS ONE, 2015):
The campaign covered roughly 310,000 compounds. About 14,000 (4.5%) showed an effect of 50% or more. The effect is printed as a negative number. Shown is part of a subset that was picked to be rich in strong results.

Target: human ether-à-go-go-related gene (hERG) potassium channel (human, UniProt Q12809)
Experiment: primary screen, population patch clamp on CHO cells stably expressing hERG; higher = less effect of the substance
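Further: peak tail current of the secondary pulse compared with the same well before compound.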

Sequence of human ether-à-go-go-related gene (hERG) potassium channel (Q12809 whole entry, looked up): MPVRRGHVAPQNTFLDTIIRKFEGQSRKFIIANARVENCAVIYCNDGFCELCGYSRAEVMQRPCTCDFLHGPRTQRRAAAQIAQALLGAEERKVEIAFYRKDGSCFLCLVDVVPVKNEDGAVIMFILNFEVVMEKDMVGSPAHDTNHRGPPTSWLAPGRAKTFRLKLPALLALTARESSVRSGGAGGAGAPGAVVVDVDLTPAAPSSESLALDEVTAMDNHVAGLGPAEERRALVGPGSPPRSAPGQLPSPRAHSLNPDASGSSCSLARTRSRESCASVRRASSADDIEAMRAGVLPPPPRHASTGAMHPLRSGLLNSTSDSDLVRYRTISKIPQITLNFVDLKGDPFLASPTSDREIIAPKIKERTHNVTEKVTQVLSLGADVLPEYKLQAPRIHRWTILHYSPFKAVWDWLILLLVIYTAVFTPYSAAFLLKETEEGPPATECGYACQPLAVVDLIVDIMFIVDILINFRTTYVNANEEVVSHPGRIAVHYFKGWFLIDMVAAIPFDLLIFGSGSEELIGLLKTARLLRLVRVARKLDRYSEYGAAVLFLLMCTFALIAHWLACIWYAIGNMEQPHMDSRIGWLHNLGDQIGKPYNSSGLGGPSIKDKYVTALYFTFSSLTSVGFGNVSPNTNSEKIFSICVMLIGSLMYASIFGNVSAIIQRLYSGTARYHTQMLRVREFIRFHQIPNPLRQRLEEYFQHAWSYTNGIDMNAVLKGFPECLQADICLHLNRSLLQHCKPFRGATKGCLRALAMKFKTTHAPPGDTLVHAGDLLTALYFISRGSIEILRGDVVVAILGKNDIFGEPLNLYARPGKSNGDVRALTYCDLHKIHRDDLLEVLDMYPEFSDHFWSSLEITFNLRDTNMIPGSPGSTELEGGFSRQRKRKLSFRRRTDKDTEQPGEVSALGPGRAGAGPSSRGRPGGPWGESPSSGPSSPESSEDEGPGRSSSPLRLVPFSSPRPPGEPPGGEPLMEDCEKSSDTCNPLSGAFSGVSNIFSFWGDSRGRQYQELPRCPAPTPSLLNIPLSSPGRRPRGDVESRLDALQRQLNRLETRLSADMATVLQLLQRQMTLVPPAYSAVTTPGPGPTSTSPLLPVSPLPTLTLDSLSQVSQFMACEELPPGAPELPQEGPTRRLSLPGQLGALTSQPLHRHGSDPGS

First: O=S(=O)(N/N=C/c1ccc(N2CCOCC2)cc1)c1ccc(Br)cc1
Second: Cc1cc(C)n(-c2cc(N3CCN(S(=O)(=O)c4ccc(Br)cc4)CC3)ccc2[N+](=O)[O-])n1
The “hERG current change (%, negative = inhibition) at 10uM” value of the first is higher: 15.1% for the first, -21.3% for the second.

Compared with `Cc1ccc2nc(-c3ccc(NC(=O)CN4C(=O)NC(C)(c5ccc(OC(F)F)cc5)C4=O)cc3)sc2c1` (stereo not drawn), `CCc1ccc(-c2nc(CN3CCC(C(=O)NCc4ccc(F)cc4)CC3)c(C)o2)cc1` is lower in “hERG current change (%, negative = inhibition) at 10uM” value: 12.4% for the first, -50.5% for the second.

Going from `Cc1cccc(-n2c(C)cc(/C=N/n3cnnc3)c2C)c1` to `Cc1cc(C)n(-c2cc(N3CCN(C(=O)c4cccc(Br)c4)CC3)ccc2[N+](=O)[O-])n1`, the “hERG current change (%, negative = inhibition) at 10uM” value falls from -0.869% to -67.6%.

First: O=C(Nc1ccc(S(=O)(=O)Nc2nccs2)cc1)C1CC(=O)N(c2ccc(Cl)cc2)C1 (stereo not drawn)
Second: O=C(NCc1ccco1)c1ccc(S(=O)(=O)c2cccc(S(=O)(=O)N3CCOCC3)c2)cc1
The “hERG current change (%, negative = inhibition) at 10uM” value of the first is lower: 0.55% for the first, 2.58% for the second.

Going from `CC1=C(C(=O)OC(C)C)C2(O)C(=O)c3ccccc3C2(O)N1` (stereo not drawn) to `CC(C)c1ccccc1NC(=O)COC(=O)Cc1c[nH]c2ccccc12`, the “hERG current change (%, negative = inhibition) at 10uM” value falls from 12% to 7.28%.

First: CN(CC(=O)Nc1c(Cl)cccc1Cl)C(=O)Cc1cccs1
Second: Cc1cccc(NC(=O)CN(C)CC(=O)NC(c2ccccc2)c2ccccc2)c1C
The “hERG current change (%, negative = inhibition) at 10uM” value of the first is higher: 2.98% for the first, -30.5% for the second.

Going from `Cc1cc(=O)oc(C)c1C(=O)NCc1ccc(F)cc1` to `CCc1ccc(-c2nc(CS(=O)CC(=O)NCc3ccco3)c(C)o2)cc1` (stereo not drawn), the “hERG current change (%, negative = inhibition) at 10uM” value rises from -15.9% to 1.94%.

Going from `O=C1CCCCC/C1=N/Nc1ccc(OCc2ccccc2)cc1` to `CCc1ccc(NC2=NCC(c3ccccc3)S2)cc1` (stereo not drawn), the “hERG current change (%, negative = inhibition) at 10uM” value falls from 17.3% to -17.5%.

Compared with `CC(C)(C)c1ccc(-n2ncc3c2CCCC3NC(=O)C2(C(N)=O)CC2)cc1` (stereo not drawn), `CS(=O)(=O)NCc1nnc(SCC(=O)NC2CCCCC2)n1-c1ccc(F)cc1` is higher in “hERG current change (%, negative = inhibition) at 10uM” value: -29.1% for the first, 11.6% for the second.

First: CCCCOc1ccc(/C=C/C(=O)OCC(=O)N2CC(=O)Nc3ccccc32)cc1OCC
Second: CCOc1ccc(C2N(c3ccc(OC)cc3)C(=O)C3CCCN32)cc1OC (stereo not drawn)
The “hERG current change (%, negative = inhibition) at 10uM” value of the first is higher: 21.2% for the first, -3.49% for the second.

Going from `CCOC(=O)c1c(C)n(C)c2ccc(O)c(CN3CCC(C)CC3)c12` to `CCOC(=O)c1c(C)n(C)c2ccc(O)c(CN3CCN(C)CC3)c12`, the “hERG current change (%, negative = inhibition) at 10uM” value rises from -23.2% to -3.46%.

Compared with `CCOC(=O)c1c(C)oc2ccc(O)c(CN3CCCCC3)c12`, `CCOC(=O)c1c(C)n(C)c2ccc(O)c(CN3CCCCC3)c12` is lower in “hERG current change (%, negative = inhibition) at 10uM” value: -37.4% for the first, -55.5% for the second.

First: CCCCn1c(C)c(C(=O)OCC)c2c(CN3CCOCC3)c(O)ccc21
Second: CCCCn1c(C)c(C(=O)OCC)c2c(CN3CCCC3)c(O)ccc21
The “hERG current change (%, negative = inhibition) at 10uM” value of the first is higher: -55.9% for the first, -72% for the second.

Going from `CCOC(=O)c1c(CSc2ccccc2)n(C)c2ccc(O)c(CN3CCOCC3)c12` to `CCOC(=O)c1c(CSc2ccccc2)n(C)c2ccc(O)c(CN3CCN(C)CC3)c12`, the “hERG current change (%, negative = inhibition) at 10uM” value rises from -46.3% to -22.6%.

Compared with `CCOC(=O)c1oc2cccc(O)c2c1CN1CCOCC1.Cl`, `CCOC(=O)c1c(-c2ccccc2)oc2ccc(O)c(CN3CCOCC3)c12` is lower in “hERG current change (%, negative = inhibition) at 10uM” value: -17.1% for the first, -37% for the second.

Compared with `CCOC(=O)c1c(-c2ccccc2)oc2ccc(O)c(CN3CCCC3)c12`, `CCOC(=O)c1c(-c2ccccc2)oc2ccc(O)c(CN3CCN(C)CC3)c12` is higher in “hERG current change (%, negative = inhibition) at 10uM” value: -64.3% for the first, -23.5% for the second.

Going from `Cc1csc(SC(C)C(=O)Nc2ccc3c(c2)OCCO3)n1` (stereo not drawn) to `CCN(CC)c1ccc(/C=N/NC(=O)CNC(=O)c2ccc3c(c2)OCCO3)cc1`, the “hERG current change (%, negative = inhibition) at 10uM” value falls from 6.25% to -5.14%.

Going from `COc1ccc(OC)c(C2CC(=O)c3c([nH]c(C(=O)OCC4CCCO4)c3C)C2)c1` (stereo not drawn) to `COc1ccc2c(c1)CCc1c(C(=O)N3CCCC3)noc1-2`, the “hERG current change (%, negative = inhibition) at 10uM” value falls from 3.54% to -7.79%.

Going from `CCOC(=O)C1C(=O)NC(N2CCN(CC)CC2)=NC1c1ccccc1` (stereo not drawn) to `COc1ccc(CC(=O)NCCS(=O)(=O)N2CCN(c3ccccc3OC)CC2)cc1`, the “hERG current change (%, negative = inhibition) at 10uM” value falls from 16.8% to -17.1%.

First: CC1CCC(CN2CCN=C2Nc2ccccc2)CC1 (stereo not drawn)
Second: O=C(Nc1ccccc1)N1CCCN(c2nccc(C(F)(F)F)n2)CC1
The “hERG current change (%, negative = inhibition) at 10uM” value of the first is lower: -14.7% for the first, -5.36% for the second.

First: CC(C)c1nnc(NC(=O)CCC(=O)NC2CCCCC2)s1
Second: Cc1cc(C)c(NC(=O)COC(=O)C2CCCCC2)c(C)c1
The “hERG current change (%, negative = inhibition) at 10uM” value of the first is lower: 1.73% for the first, 4.87% for the second.

First: O=C(Nc1ccnn1C1CCN(C(=O)c2cc(Cl)ccc2F)CC1)C1CCOC1 (stereo not drawn)
Second: Cc1oc(-c2cccc(Cl)c2)nc1CN1CCC(C(=O)NC2CC2)CC1
The “hERG current change (%, negative = inhibition) at 10uM” value of the first is higher: 23.6% for the first, 16.2% for the second.

Compared with `Fc1ccc2c(-c3cccc(C(F)(F)F)c3)c(-c3ccccc3)ncc2c1`, `Nc1ccc(N=Nc2ccccc2)c2ccccc12` is higher in “hERG current change (%, negative = inhibition) at 10uM” value: 14.1% for the first, 22.4% for the second.

Compared with `Cc1cc(C)cc(NC(=O)COc2coc(CN3CCc4ccccc43)cc2=O)c1`, `Cc1cc2ccccc2c(=O)n1CC(=O)NCc1ccco1` is higher in “hERG current change (%, negative = inhibition) at 10uM” value: 2.85% for the first, 13.8% for the second.

Going from `O=C(c1cccc(F)c1)N1CCN(c2ccc([N+](=O)[O-])c(N3CCOCC3)c2)CC1` to `Cc1cc(C)n(-c2cc(N3CCN(C(=O)c4cccc(F)c4)CC3)ccc2[N+](=O)[O-])n1`, the “hERG current change (%, negative = inhibition) at 10uM” value falls from -25% to -67.9%.

First: Cc1cc(C)n(-c2cc(N3CCN(S(=O)(=O)c4ccc5ccccc5c4)CC3)ccc2[N+](=O)[O-])n1
Second: O=C(Nc1ccc(N2CCN(C(=O)c3ccco3)CC2)c(Cl)c1)c1cccnc1
The “hERG current change (%, negative = inhibition) at 10uM” value of the first is higher: -1.13% for the first, -16.8% for the second.

First: CCN(CC(=O)Nc1ccccc1OC)C(=O)c1ccccc1Sc1ccccc1C#N
Second: COc1ccccc1CN(C)C(=O)c1ccccc1Sc1ccccc1C#N
The “hERG current change (%, negative = inhibition) at 10uM” value of the first is higher: 8.48% for the first, -25% for the second.

Compared with `O=C(CSc1ncn[nH]1)Nc1ccc(Br)cc1F`, `CCOC(=O)c1cnc2cc(C)ccn2c1=O` is lower in “hERG current change (%, negative = inhibition) at 10uM” value: -5.57% for the first, -7.41% for the second.

Compared with `O=[N+]([O-])c1ccc(C2CN=C(Nc3ccccc3)S2)cc1` (stereo not drawn), `Cc1ccccc1NC1=NCC(c2ccc([N+](=O)[O-])cc2)S1` (stereo not drawn) is higher in “hERG current change (%, negative = inhibition) at 10uM” value: -60.2% for the first, -44.9% for the second.

Going from `Cc1oc(-c2cccc(Cl)c2)nc1CN1CCC(C(=O)NCc2ccco2)CC1` to `Cc1oc(-c2ccc(Cl)cc2)nc1CN1CCC(C(=O)NCc2ccco2)CC1`, the “hERG current change (%, negative = inhibition) at 10uM” value rises from -78% to -71.2%.

Going from `O=C(NCc1ccco1)C1CCN(Cc2ccc(F)cc2)CC1.O=C(O)C(=O)O` to `CCc1ccc(-c2nc(CN3CCC(C(=O)NCc4ccco4)CC3)c(C)o2)cc1`, the “hERG current change (%, negative = inhibition) at 10uM” value falls from -15.4% to -66.3%.

Compared with `Cc1oc(-c2ccc(Cl)cc2)nc1CS(=O)CC(=O)NCc1ccco1` (stereo not drawn), `Cc1oc(-c2ccccc2F)nc1CN1CCC(C(=O)NCc2ccco2)CC1` is lower in “hERG current change (%, negative = inhibition) at 10uM” value: -35.6% for the first, -38% for the second.

Compared with `COc1ccc(C(=O)NC2CCCCCC2)cc1S(=O)(=O)N1CCCc2ccccc21`, `COc1ccc(OC)c(S(=O)(=O)NC2CCN(Cc3ccccc3)CC2)c1` is lower in “hERG current change (%, negative = inhibition) at 10uM” value: 11.3% for the first, -4.92% for the second.

Going from `CC1CCN(S(=O)(=O)c2ccc(NC(=O)CCN3C(=O)C4CC=CCC4C3=O)cc2)CC1` (stereo not drawn) to `COCCn1c(=N)c(S(=O)(=O)c2ccc(F)cc2)cc2c(=O)n3ccccc3nc21`, the “hERG current change (%, negative = inhibition) at 10uM” value falls from -25.3% to -25.5%.

Going from `CCN(CC)P(=O)(c1n(CC)cc[n+]1CC)N(CC)CC.[I-]` to `CCn1cc(C(=O)NCc2ccco2)c(=O)c2ccc(C)nc21`, the “hERG current change (%, negative = inhibition) at 10uM” value rises from 15.1% to 16.9%.

First: CCOC(=O)Cn1c(CN2CCN(C(=O)c3ccco3)CC2)nc2c1c(=O)n(C)c(=O)n2C
Second: COc1ccc(-n2nc(C(=O)NCC(=O)NCCCN3CCN(C)CC3)c3ccccc3c2=O)cc1OC
The “hERG current change (%, negative = inhibition) at 10uM” value of the first is lower: -13.3% for the first, 18.9% for the second.

Compared with `Cc1ccccc1-c1nc(CN2CCC(C(=O)NCc3ccco3)CC2)c(C)o1`, `COCCn1cc(C(=O)NCc2ccco2)c2c3ccccc3n(C)c2c1=O` is higher in “hERG current change (%, negative = inhibition) at 10uM” value: -73.6% for the first, -20.6% for the second.

Compared with `Nc1ccc(C(=O)N/N=C2\CCCc3c2[nH]c2ccccc32)cc1`, `Cc1ccccc1CN1C2=NCCCN2c2ccccc21.Cl` is lower in “hERG current change (%, negative = inhibition) at 10uM” value: 16.2% for the first, -68% for the second.

Going from `Cc1ccccc1CN1C2=NCCN2c2ccccc21.Cl` to `Cc1ccc2nc3c(cc(C(=O)NCc4ccco4)c(=N)n3Cc3ccco3)c(=O)n2c1`, the “hERG current change (%, negative = inhibition) at 10uM” value falls from -53.7% to -77%.

Compared with `COCCn1c(=N)c(C(=O)NCc2ccco2)cc2c(=O)n3ccccc3nc21`, `COCCn1c(=N)c(C(=O)NCc2ccco2)cc2c(=O)n3cc(C)ccc3nc21` is lower in “hERG current change (%, negative = inhibition) at 10uM” value: -78.1% for the first, -82.1% for the second.

Compared with `COCCn1c(=N)c(S(=O)(=O)c2ccc(Br)cc2)cc2c(=O)n3ccccc3nc21`, `CCn1cc(C(=O)NCc2ccco2)c2cc(OC)c(OC)cc2c1=O` is higher in “hERG current change (%, negative = inhibition) at 10uM” value: -44.3% for the first, -20.9% for the second.

First: C/C(=N\NC(=O)c1ccncc1)c1c(O)[nH]c(=O)[nH]c1=O
Second: [O-]/C(=C(\C(=S)Nc1ccc(SC(F)F)cc1)[n+]1ccccc1)c1cc(Cl)ccc1Cl
The “hERG current change (%, negative = inhibition) at 10uM” value of the first is lower: -1.22% for the first, 1.83% for the second.
